Screening results from PubChem BioAssay.
USP2a block: blocks human ubiquitin-specific protease USP2a; USP2 core, Ub-CHOP2 coupled fluorogenic reporter, 485/531; Potency, µM (doses to about 38.3 µM), without a hit: at the top dose activity change, negative = inhibition, actives largely listed as inhibitors; hit rate 0.01% among 330,000; AID 463254;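 also: potency is read from the fitted curve at half-maximal effect; plate controls were DMSO wells for no effect and full inhibition by NEM control for full effect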
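Cell-free coupled assay: 10nM USP2 core preincubated 30min RT with compound in Tris-HCl pH 8.0/CaCl2/CHAPS buffer, then 25nM Ub-CHOP2 and 25nM reporter substrate; fluorescence (Ex 485/Em 531) read after 60min RT, normalized to NEM inhibition, concentration-response curves fitted.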
GALK inhibitor: inhibitors of human galactokinase. Potency, µM (doses to about 57.5 µM), without a hit: at the highest dose activity change, negative = inhibition, hits mostly inhibitors. hit rate 0.007% among 270,000. AID 1868. Purified GALK, Kinase-Glo residual ATP luminescence; also: potency is read from the fitted curve at half-maximal effect
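5 nM enzyme, 35 uM ATP, 100 uM galactose, 20 mM HEPES pH8.0, 5 mM MgCl2; 1 h RT; residual ATP by Kinase-Glo Plus luminescence, qHTS format.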
VDR inhibitor: blocks the human vitamin D receptor. VDR-SRC2-3 peptide fluorescence polarization, 2 h. P11473. AID 504847. Potency, µM, for the others: max response, negative = inhibition, hits mostly inhibitors. hit rate 0.93% among 400,000; also: potency is read from the fitted curve at half-maximal effect
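Compounds are added to VDR with labelled SRC2-3 coactivator peptide and held 2 h at room temperature. Inhibition of the VDR–peptide interaction is then read as a change in fluorescence polarization.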
PLK1 PBD inh: PLK1 (human) polo-box domain binding inhibition; Potency, µM, for inactives: max response, negative = inhibition, hits mostly inhibitors; hit rate 2.8% among 360,000; AID 720504; Plk1 PBD binding of FITC phosphopeptide, fluorescence polarization; also: potency is read from the fitted curve at half-maximal effect; series mostly up to about 57 µM; nearly all actives have a fitted effect of over 65% in size
Target sequence (P53350 whole entry, looked up, the tested form may be a part): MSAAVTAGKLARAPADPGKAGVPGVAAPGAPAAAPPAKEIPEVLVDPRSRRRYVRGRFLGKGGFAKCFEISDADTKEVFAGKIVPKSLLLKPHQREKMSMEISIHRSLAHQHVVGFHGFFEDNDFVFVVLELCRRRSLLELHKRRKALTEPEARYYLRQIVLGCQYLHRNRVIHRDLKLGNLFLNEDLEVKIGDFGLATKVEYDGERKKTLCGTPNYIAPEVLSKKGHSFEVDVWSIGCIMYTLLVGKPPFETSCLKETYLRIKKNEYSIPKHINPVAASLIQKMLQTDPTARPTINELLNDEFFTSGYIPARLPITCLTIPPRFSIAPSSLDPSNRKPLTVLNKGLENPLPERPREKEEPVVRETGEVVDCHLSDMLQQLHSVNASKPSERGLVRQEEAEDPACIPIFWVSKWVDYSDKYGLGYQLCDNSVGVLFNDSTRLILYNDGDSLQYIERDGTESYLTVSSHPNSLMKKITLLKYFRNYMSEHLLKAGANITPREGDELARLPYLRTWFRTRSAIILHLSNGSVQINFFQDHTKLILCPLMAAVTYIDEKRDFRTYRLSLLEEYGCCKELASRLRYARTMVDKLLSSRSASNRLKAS
USP1 inh: USP1/UAF1 (human) deubiquitinase inhibition; O94782; recombinant USP1/UAF1, Ub-Rhodamine cleavage fluorescence; Potency, µM (highest dose often 57.1 µM), inactives show at the highest dose activity change, negative = inhibition, most hits filed as inhibitors; hit rate 0.23% among 390,000; also: potency is read from the fitted curve at half-maximal effect; nearly all actives have a fitted effect of over 60% in size
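USP1/UAF1 complex at 1 nM was preincubated with compound for 15 min at room temperature, then Ub-Rho substrate (150nM final) was added. Fluorescence (480/540 nm) was read kinetically, 6 reads every 60 seconds.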
FBPA coupling cs: coupling enzyme interference in Giardia aldolase counter-screen | coupling enzyme system counterscreen, AmpLite Red fluorescence | activity change, negative = inhibition, % at 58.2 µM, hits read low | hit rate 0.67% among 290,000 | AID 2472; in the data active = activity change below about -30%
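Final compound at 57.5 uM, incubated 10 min at RT with coupling enzyme reagent (glyceraldehyde-3-phosphate), then 20 min with substrate and AmpLite Red detection. Fluorescence read at 525/598 nm; tests interference with the coupling assay, not aldolase inhibition.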
An asterisk follows results filed as active; ? = inconclusive; . = not tested or not shown. In the library only some 3.2% were active in any assay of this set; here they are far more common. Unless noted, calls follow the shape of the dose curve; as a rule, active = well fitted curve in the direction sought with a large enough effect; inconclusive = small, poorly fitted or top-dose-only effect, or another doubt; inactive = no such curve, though single readings can be large; an effect the other way counts as inactive or inconclusive. Unless noted, % is scaled to controls: 0 for no effect and ±100 for the full control effect.

SMILES | USP2a block | GALK inhibitor | VDR inhibitor | PLK1 PBD inh | USP1 inh | FBPA coupling cs
COc1cccc(C(c2nnnn2CCc2ccccc2)N2CCN(c3ccccc3)CC2)c1OC (centres undefined) | -0.4% | -1.2% | -11.7% | 29.9µM* | -25.2% | -3.6
C/C(=N\Nc1ccccc1)c1cc2ccccc2oc1=O | -4.4% | -2.4% | 0.9% | -11.4% | -2.1% | -2.6
COc1cccc(OCc2cc(C(=O)NCc3ccccn3)no2)c1 | 4.9% | -6.6% | -13.7% | -18.0% | -27.5% | -0.7
COc1cc(/C=C2/C(=O)N(C)C(=S)N2C)ccc1OCc1cccc(F)c1 | 3.1% | 7.8% | -3.6% | 3.8% | -4.2% | -0.3
COC(=O)C1SCC2C(=O)N(Cc3ccc(Cl)c(Cl)c3)CC(=O)N21 (centres undefined) | 0.5% | 6.6% | ? | 18.9µM* | -9.5% | 3.1
Cc1ccc2[nH]cc(/C=C/c3cc[n+](C)cc3)c2c1 | ? | -3.4% | -6.9% | 60.8% | 28.2µM* | -13.3
CS(=O)(=O)c1ccc(C(=O)NCC2(N3CCOCC3)CCCCC2)cc1 | 1.0% | . | -10.0% | -7.7% | ? | .
COC(=O)c1ccc(NC(=O)CSc2nc(C)cc(=O)[nH]2)cc1 | 1.5% | 1.9% | -0.1% | -1.2% | -19.3% | 15.9
CCS(=O)(=O)c1ncc(Cl)c(C(=O)Nc2ccc(C)cc2)n1 | 1.6% | 5.8% | 15.8µM* | ? | -26.7% | 0.2
CC(=O)Nc1nnc(CCS(=O)(=O)c2ccc(Cl)cc2)s1 | 4.0% | 3.4% | 3.3% | -8.3% | 7.1% | 0.6
Cc1c(CNC2CCCCC2)c(C(=O)O)c(C)n1Cc1ccc(F)cc1 | . | . | 8.6% | . | 4.0% | .
Cc1cc(C)c(C)c(S(=O)(=O)ON2C(=O)c3ccccc3C2=O)c1C | -2.1% | -3.4% | 22.4µM* | 6.7µM* | -5.0% | .
COc1ccc(-n2nc(C(=O)NCCCN3CCOCC3)c3ccccc3c2=O)c(OC)c1 | 1.9% | -1.7% | ? | 21.2µM* | -24.9% | 0.0
Cc1c(-c2cccc(NC(=O)Nc3ccc(Cl)cc3)c2)nc2ncccn12 | . | . | 15.2% | . | -10.7% | .
C=CCNc1nnc(SC2CC(=O)N(c3ccc(OCCC)cc3)C2=O)s1 (centres undefined) | 3.0% | 0.5% | -5.5% | 21.2µM* | -3.2% | 4.9
COC(=O)C(CC(=O)O)NCc1ccco1 (centres undefined) | 2.9% | -0.9% | -13.3% | 11.9µM* | -8.1% | 5.7
COc1ccc(CCNC(=O)Cn2c(=O)n(CCCC(=O)NCc3ccco3)c(=O)c3sccc32)cc1OC | -2.1% | 7.1% | -0.5% | 1.3% | -19.3% | 1.5
O=C1c2cc(CO)cc(O)c2C(=O)c2c(O[C@@H]3OC(CO)[C@@H](O)[C@@H](O)[C@@H]3O)cccc21 (some centres undefined) | . | . | -4.2% | -8.6% | -2.5% | .
C/C(=N/NC(=O)c1cc2ccccc2cc1O)C1C(=O)c2ccccc2C1=O | ? | -6.4% | -25.3% | 9.47µM* | ? | 4.8
CCC(C)Oc1cc(-c2ccnc(Nc3cccc(Cl)c3)n2)ccn1 (centres undefined) | -15.8% | 4.0% | ? | 23.8µM* | ? | 5.2
Cc1ccc(N=Nc2c(C)[nH]n(-c3ccccc3)c2=O)c(C)c1 | 0.9% | 0.4% | ? | 8.44µM* | ? | 0.0
CC(=O)OCC1=C(C(=O)O)N2C(=O)C(NC(=O)CCn3nc(C(F)(F)F)c(Br)c3C3CC3)C2SC1 (centres undefined) | -0.4% | 0.9% | 39.8µM* | ? | -5.9% | 1.2
COc1ccc([C@H]2CC(=O)C=C(c3ccc(F)nc3)C2)cc1OC | 0.5% | . | -5.7% | 1.5% | -19.8% | .
COCCC(=O)N1CCC(Oc2ccc(C(=O)N(C)C(C)c3ccon3)cc2)CC1 (centres undefined) | 2.7% | 0.2% | -24.9% | 26.7µM* | -14.6% | .
COc1ccc(NC(=S)Nc2cc(C)[nH]n2)cc1Cl | 13.2% | 0.6% | -8.0% | 16.8µM* | -14.1% | 1.7
SMILES | USP2a block | GALK inhibitor | VDR inhibitor | PLK1 PBD inh | USP1 inh | FBPA coupling cs
CCC(C)C(NC(=O)c1ccccc1NC(=O)c1ccccc1)C(=O)O (centres undefined) | -0.8% | -0.2% | ? | 26.7µM* | -24.9% | 10.6
O=C(Nc1cc(S(=O)(=O)Nc2ccc(Cl)cc2)ccc1O)c1ccc(S(=O)(=O)N2CCCCCC2)cc1 | -10.6% | 2.8% | ? | 11.9µM* | -15.8% | 5.5
O=C(Nc1ccc(S(=O)(=O)N2CCOCC2)cc1)c1ccco1 | 0.7% | -0.7% | 2.7% | -6.5% | -22.9% | 2.6
CCN1C(=O)N[C@@H](CCc2ccccc2)C(C(C)=O)=C1C | . | . | ? | 26.7µM* | 4.7% | 2.5
O=C(Cc1cccc2ccccc12)Nc1ccc(O)cc1C(=O)O | -0.4% | 5.7% | ? | 26.7µM* | -10.4% | 9.6
CCCCCn1c(=O)c2ccccc2n2c(=S)[nH]nc12 | 3.3% | -2.3% | ? | 18.9µM* | -21.1% | 7.2
Oc1ccc(N=Nc2ccccc2)o1 | 0.6% | . | 89.1µM* | ? | -20.4% | -0.8
CCC(=O)c1c[nH]c(C(=O)NCc2cccs2)c1 | -0.6% | -2.0% | 11.1% | 0.6% | -21.1% | 2.9
COc1ccc(Br)cc1CNc1ccc(S(N)(=O)=O)cc1 | -0.1% | 1.0% | -12.0% | -11.8% | -2.7% | 2.8
Nc1ccccc1SSc1ccccc1N | -0.1% | -1.1% | 10µM* | 0.597µM* | ? | -3.8
COC(=O)c1cn(C(=O)c2ccc(C)c(C)c2)c2ccccc12 | 2.6% | . | 17.1% | 6.3% | -1.8% | 2.1
O=C(Nc1ccccc1)OCCCCOC(=O)Nc1ccccc1 | . | . | -22.9% | -0.5% | -10.6% | .
Cc1cccc(C)c1NC(=S)NC(=O)c1ccc(Br)o1 | 1.1% | -0.2% | ? | 5.97µM* | -26.7% | -0.8
Cc1oc(-c2cccc(Cl)c2)nc1CN1CCC(C(=O)NC(C)c2ccccc2)CC1 (centres undefined) | . | . | -21.5% | . | -21.5% | .
Cn1c(=O)c2[nH]c(Br)nc2n(C)c1=O | . | . | 1.9% | . | . | .
Cc1ccc(C)c(N2CCN(C(=O)c3ccc4nc(-c5ccco5)c(-c5ccco5)nc4c3)CC2)c1 | -9.1% | 1.3% | -19.3% | 5.97µM* | -23.3% | .
CC(C)NC(=O)c1onc(CSc2ccc(F)c(F)c2)c1C(=O)O | 0.6% | -1.1% | -19.3% | 23.8µM* | 2.3% | 2.6
CCOC(=O)C(CC)(CC)C(=O)/C=C/c1cccc(Br)c1 | . | . | 79.4µM* | -5.1% | -21.3% | .
